# From PubChem
# CHRM1 antagonist: human M1 muscarinic receptor antagonists, primary screen, CHO-K1 cells, Fluo-8 calcium fluorescence, 1536-well | Muscarinic acetylcholine receptor M1 (Homo sapiens), P11229 | CHO-K1 hM1, ACh EC80 antagonist | inhibition, % at 3 µM | 1.3% of 360,000 active;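 active means percent inhibition above its own plate's cutoff, namely the mean of that plate's compound wells plus 3 SD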;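 further: peak over basal fluorescence ratio during 140 s after agonist addition; 0% = ACh EC80 plus DMSO and 100% = DMSO alone without agonist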
# Target sequence (P11229 whole entry, looked up): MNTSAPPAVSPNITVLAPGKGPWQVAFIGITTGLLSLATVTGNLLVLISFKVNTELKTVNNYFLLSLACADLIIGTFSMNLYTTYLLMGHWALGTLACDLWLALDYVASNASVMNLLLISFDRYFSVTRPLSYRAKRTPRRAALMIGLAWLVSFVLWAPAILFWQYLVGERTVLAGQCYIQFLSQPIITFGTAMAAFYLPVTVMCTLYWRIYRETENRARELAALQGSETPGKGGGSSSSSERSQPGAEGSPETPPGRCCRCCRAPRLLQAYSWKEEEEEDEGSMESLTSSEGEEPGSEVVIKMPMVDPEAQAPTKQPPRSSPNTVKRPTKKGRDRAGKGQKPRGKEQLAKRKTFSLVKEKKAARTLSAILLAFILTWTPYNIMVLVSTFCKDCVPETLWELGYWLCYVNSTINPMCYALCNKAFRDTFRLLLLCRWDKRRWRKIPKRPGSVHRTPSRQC
# M1 ag parental: counter-screen for M1 agonists: effect in parental CHO-K1 cells; Fluo-8 calcium fluorescence; scaled to maximal ATP response, vehicle zero; activation, % at 3 µM; 0.48% of 360,000 active; in the data active means activation above about 15%;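 further: untransfected CHO-K1 host cells lacking M1 receptor as counterscreen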
# CHO-K1 Ca antag: nonselective inhibitor or artifact in parental CHO-K1 cells | ATP-induced calcium, Fluo-8 fluorescence | inhibition, % at 3 µM | 0.6% of 360,000 active;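 active means inhibition above a per-plate cutoff, the plate's mean sample inhibition plus 3 SD, cut at about 24% in these data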;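 further: 0% = DMSO plus EC80 ATP and 100% = DMSO alone without ATP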
# M1 PAM: human M1 muscarinic receptor positive allosteric modulators, primary screen, CHO-K1 cells, Fluo-8 calcium fluorescence, 1536-well. 0.088% of 360,000 active. activation, % at 3 µM. CHO-K1 hM1, ACh EC20; 0% = ACh EC20, 100% = maximal ACh. AID 588819, 2011; in the data active means activation above about 19%, passing the limit was not always enough
# M1 ag: human M1 muscarinic receptor agonists, primary screen, Fluo-8 calcium fluorescence, CHO-K1 cells, HTS; Muscarinic acetylcholine receptor M1 (Homo sapiens), P11229; CHO-K1 hM1, agonist mode; 0% DMSO, 100% acetylcholine EC100; activation, % at 3 µM; 0.33% of 360,000 active;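 active means activation above the run's mean compound activation plus 3 SD, cut at about 16% in these data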;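 further: peak over basal fluorescence ratio within a 140 s kinetic read after compound addition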
# M1 PAM parental: nonselective calcium activators in parental CHO-K1 cells, primary screen, counter-screen for M1 PAM project, cell-based, Fluo-8 calcium fluorescence, full deck, 1536-well. 0.02% of 360,000 active. activation, % at 3 µM. ATP EC20; 0% at ATP EC20, 100% at ATP max;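 active means activation above the run cutoff, the mean activation of all test compounds plus 3 SD, cut at about 40% in these data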;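 further: peak over basal fluorescence ratio in a 140 s read after ATP addition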
# The depositor's hits bear a star; . = no result shown. Only some compounds are listed: those with a hit (about 2.4% of all), similar ones and a draw of the others.
SMILES,CHRM1 antagonist,M1 ag parental,CHO-K1 Ca antag,M1 PAM,M1 ag,M1 PAM parental
C=CCn1c2ccccc2c2nnc(SCCN3CCCCC3)nc21,53.3*,0.3,-19.4,-28.6,-10.2,17.9
Cc1cccc(NS(=O)(=O)c2cccc(C(=O)N3CCN(C/C=C/c4ccccc4)CC3)c2)c1,31.8*,3.7,-18.0,-22.2,-5.8,2.5
Cc1ccc2c(c1)N(C(=O)CSc1nncn1C)C(C)(C)c1ssc(=S)c1-2,41.5*,-0.4,-4.5,-27.6,-6.4,10.0
CCn1ccnc1CN1CCc2c([nH]c3ccccc23)C1CC(C)C (configuration not stated),8.3,2.6,-11.7,-9.7,-5.5,6.6
Cc1ccc(NS(=O)(=O)c2ccc(C(=O)NCC(c3ccco3)N(C)C)cc2)cc1 (configuration not stated),14.6,26.1*,7.6,-8.1,9.8,11.1
CCOC(=O)C(Cc1ccc(NC(=O)/C(=C/c2ccc(OC(C)=O)cc2)NC(C)=O)cc1)N1C(=O)c2ccccc2C1=O (configuration not stated),27.3*,3.9,7.7,-7.1,-2.4,6.8
Cn1c(=O)[nH]c(=O)c2c1nc(CN1CCN(c3cccc(Cl)c3)CC1)n2CCc1ccccc1,-16.8,0.0,-21.6,14.2,1.3,18.5
O=C1N[C@@H](c2ccccc2)COC(=O)[C@@H](Cc2ccc(F)cc2)C/C=C\C[C@@H]1CC(=O)N(CCO)Cc1ccccc1,32.4,17.2*,8.2,-19.2,4.4,-9.5
Cc1[nH]c2ccccc2c1C(=O)CN1C(=O)NC(C)(c2ccc(Cl)cc2Cl)C1=O (configuration not stated),19.3,10.9,7.5,6.3,27.1*,11.9
CC1=CC(C)(C)N(C(=O)c2ccccc2)c2ccc(C)cc21,-8.2,9.9,-1.6,5.8,27.7*,31.1
COc1cccc(CN(C)C(=O)C2CCC(=O)N(Cc3cccc(F)c3)C2)c1 (configuration not stated),-12.6,0.8,4.3,12.9,-2.1,-10.8
Cc1c2cnn(CC(=O)NCCN3CCOCC3)c(=O)c2c(C)n1Cc1ccccc1,32.5*,5.5,4.4,-14.0,-4.1,-3.3
O=C(c1ccco1)N1N=C(c2ccc3nccnc3c2)CC1c1ccccc1 (configuration not stated),-7.8,3.7,-38.3,9.0,-2.5,46.8*
CN1CCCC(C#CC(O)(c2ccccc2)c2ccccc2)C1 (configuration not stated),98.6*,0.2,-2.1,-34.9,-13.5,2.8
CCOc1ccc(-c2c(C(=O)N/N=C/c3ccsc3)nnn2-c2nonc2N)cc1,-8.5,7.3,-21.3,9.0,27.9*,21.6
CNC(C)C(=O)NC(C(=O)NC(C)C(=O)Nc1cccc2ccccc12)C(C)C (configuration not stated),-8.9,0.4,-6.9,1.7,-2.7,14.1
CN1CCN(c2ccc(NC(=O)COc3ccccc3[N+](=O)[O-])cc2)CC1,-6.6,0.0,2.6,12.4,-15.6,5.0
Cc1cc(C)cc(NC(=O)c2nnn(Cc3cc(C)ccc3C)c2N)c1,6.2,3.4,21.3,-3.0,26.1*,-14.0
C[C@H](CO)N1C[C@H](C)[C@@H](CN(C)Cc2ccc3cccnc3c2)OCc2cnnn2CCCC1=O,-19.4,1.2,-17.0,8.4,0.4,11.4
CCCN1C(=O)/C(=C/c2ccc(OCC(=O)OCC)cc2)NC1=S,-4.3,10.6,-10.5,3.9,1.9,21.1
O=C(NC(=O)c1ccccc1)OCC1CCCN2CCCCC12 (configuration not stated),-9.7,0.1,3.5,5.6,-10.5,-12.6
Clc1cccc(-c2ccc(C3Nc4cccc5cccc(c45)N3)o2)c1,4.1,0.1,0.1,-2.5,-2.7,3.1
CC1CCN(C(=O)N2c3ccccc3Sc3ccccc32)CC1,-10.0,0.1,-7.6,-6.5,-6.5,4.7
Cc1nc(/C=C\C(=O)O)c2cc(C)oc2n1,-0.3,0.0,-0.4,8.4,-5.7,16.7
COCCn1nnnc1CN1CCN(C(=O)c2ccco2)CC1,-7.0,0.8,-14.2,0.8,-5.7,7.5
SMILES,CHRM1 antagonist,M1 ag parental,CHO-K1 Ca antag,M1 PAM,M1 ag,M1 PAM parental
CCN(c1ccccc1)S(=O)(=O)c1ccc(C(=O)NCC(c2ccccc2OC)N2CCCC2)cc1 (configuration not stated),9.4,3.0,-8.1,-10.5,-6.7,8.8
CC1CCCN(CCCNC(=O)c2ccc3c(c2)N(Cc2ccc(F)cc2)C(=O)c2ccccc2S3=O)C1 (configuration not stated),42.4*,0.2,-15.7,-23.0,-5.9,-13.2
CCCOc1cccc(C(=O)N/N=C/c2coc3ccccc3c2=O)c1,29.6*,-0.1,19.6,1.2,0.0,-22.7
CCCSC(=S)c1c(C)[nH]n(-c2ccccc2)c1=O,21.0,16.0*,-3.5,-17.4,8.3,-4.0
CCC(C)Sc1cccc(-c2nc3cc(C)ccn3c2NCc2ccccc2)c1 (configuration not stated),42.8*,0.1,-6.2,-19.8,-8.3,10.7
CCOC(=O)CCNCc1ccc(F)cc1,40.0*,0.9,-11.9,-9.7,-1.5,9.3
CC(C)Nc1nc(NC(C)C)nc(NS(=O)(=O)c2ccc(N)cc2)n1,0.7,0.0,-6.9,-4.8,-3.5,1.9
Cc1ccc(OCC(=O)Nc2ccncc2)c(C)c1,18.2,9.2,29.1*,-4.0,3.2,-23.7
CCN(CC)c1ccc(C=C2SC(=S)NC2=O)cc1,83.4*,15.0,21.4,-35.6,111.1*,-6.1
CC(C)(C)c1ccc(C(=O)NC(CC(=O)O)c2ccc(OC3CCCC3)cc2)cc1 (configuration not stated),-25.8,1.4,-22.8,13.3,-8.2,8.8
CC(C)Oc1cc(C(=O)NC2CCCCC2)c2ccccc2n1,-6.2,-0.4,10.7,7.8,-4.9,-23.9
CCC1(c2ccccc2)NC(=O)N(CC(=O)Nc2cccnc2Cl)C1=O (configuration not stated),-10.5,2.3,-2.1,13.6,4.1,23.5
CCOC(=O)c1cnc(-n2[nH]c(C)c(Cc3ccccc3)c2=O)[nH]c1=O,-4.0,0.2,-2.6,7.6,-2.8,4.8
CCN1CCN(c2ncc(C(=O)Nc3cc(Cl)ccc3OC)c3ccccc23)CC1,57.5*,0.8,-5.7,-22.8,-5.4,9.7
O=C(O)C12CC3CC(C1)CC(n1ncc(N4CCN(c5ccccc5)CC4)c(Cl)c1=O)(C3)C2,13.4,0.1,17.7,-8.8,-4.6,-8.6
O=C(Nc1ccccc1C(=O)N1CCCC1)c1ccccc1,16.1,0.3,15.3,5.1,16.1*,-14.3
CC1CCC(CN2CCN=C2Nc2ccccc2)CC1 (configuration not stated),34.1*,0.3,3.2,-17.4,-10.6,-13.1
COc1cccc(N/C(N)=N/c2nc(C(F)(F)F)cc(C(F)(F)F)n2)c1,6.9,0.6,3.4,-8.8,-6.8,-1.6
